Laboratory results: PubChem BioAssay (NCATS)
Results filed as inconclusive are left out. Entries that show only a call come without a potency. Active and inactive are the calls of the source. Calls come from the whole dose curve; as a rule, active = well fitted activation curve with a large enough effect; inconclusive = small, poorly fitted or top-dose-only effect; inactive = no such curve, though single readings can be large or run the other way. Starred links: 1 amine or outer side, 2 acyl side, 3 side chain; linkers in the order of their positions; H or OH if unused. Positions of bridges follow the written chain, without caps; N, C: chain ends. Non-standard residues stand in square brackets, D forms with d. Residues, ends and D or L forms follow the SMILES beside them. ξ: configuration not given here. *: point of attachment. X3 = C[C@@H](Oc1ccc([C@H](N[*:1])C(=O)[*:2])cc1)[C@]1(/C=C\C(=O)[*:3])CO1; d(aIle) = CC[C@H](C)[C@@H](N)C(=O)O; X2 = CC(C)[C@@H](O)C(C)C(=O)*; ξNMeF = CNC(Cc1ccccc1)C(=O)O; ξT = CC(O)C(N)C(=O)O; ξS = NC(CO)C(=O)O
Potency is the fitted concentration of half-maximal effect.

Assay: Redox Reaction Profiling qHTS: Assay Interference Panel against the NCATS CANVASS Library (AID 1347401)
Settings: resazurin-DTT redox cycling, fluorescence, 15 min; series mostly up to 57.1 µM
Excerpt: Natural products and their derivatives continue to be wellsprings of nascent therapeutic potential. However, many laboratories have limited resources for biological evaluation, leaving their previously isolated or synthesized compounds largely or completely untested. To address this issue, the Canvass library of natural products was assembled (https://tripod.nih.gov/canvass), in collaboration with academic and industry researchers, for quantitative high-throughput screening (qHTS) across a diverse set of cell-based and biochemical assays. The pure (>85% purity by liquid chromatography/mass spectrometry [LC/MS]) Canvass library of 346 natural products were submitted by 45 academic laboratories and companies around the world. We collected pure natural products to circumvent deconvolution and structure elucidation due to time and resource limitations. The library was formatted into 1536-well plates and evaluated in 50 qHTS (in an 11-pnt concentration series) bioassays with broad scope of disease-relevant mechanisms. The resulting data set from 50 different assays was then systematically analyzed to identify overall trends and specific natural products with interesting biological activities. Reported herein are the results of each individual qHTS and their corresponding assay protocol. This profiling assay measures the resazurin-to-resorufin redox reaction in the presence of DTT and compound, and serves as a useful surrogate assay for measuring potential compound redox liability National Center for Advancing Translational Sciences (NCATS), Rockville, MD National Institute of Health (NIH), Bethesda, Maryland
Redox Profiling assay protocol: 1. In a black-solid bottom, medium binding, 1536-well plates (Greiner 789176), 4 uL of [1x] 5uM Resazurin + 200 uM DTT + buffer (50 mM HEPES pH 7.3 + 50 mM NaCl) was dispensed (into columns 1 - 48, rows 1 - 32) using a BioRAPTR FRD dispenser (Beckman Coulter). 2. 23 nL of compounds were pin transferred into the assay plates (columns 5 - 48) using the Kalypsis pin tool (Wako USA) equipped with a 1536-well pin heads. This yields a final concentration range of 0.002 - 127 uM. Control compound Chloranil (NCGC00091254-06) was also pinned (23 nL) into column 2, rows 1 - 32 (working concentration 10 mM, 1:2 dilution; 16 points titrations; n = 2). The final concentration range for the Chloranil was 0.002 to 57.2 uM. For 100% activation control, a single dose of 23 nL Chloranil (350 uM working concentration) was pinned to columns 3 and 4, rows 1-32 for a final concentration of 2 uM. 3. The assay plates were centrifuged for 15 seconds at 1000 rpm. 4. An initial fluorescence readout was obtained using the ViewLux plate reader (PerkinElmer) using a 525 nm excitation and a 598 nm emission filters. 5. The assay plates were incubated for 15 minutes in the dark. 6. After incubation, the final fluorescence readout was obtained using the ViewLux plate reader (PerkinElmer) using a 525 nm excitation and a 598 nm emission filters.
In the case of `C/C=C1/CN2C3CC1C1=CCC(=O)N4c5ccccc5[C@@]3(C[C@@H]2C2=C[C@H]3C5CC6N(CC[C@@]67c6ccccc6N(C2=O)[C@@H]37)C/C5=C/C)[C@H]14` (some centres undefined), the Potency is reported as “inactive”.
In the case of `C=C[C@H]1CN2CCc3c([nH]c4cccc(OC)c34)[C@@H]2C[C@@H]1/C(=C\OC)C(=O)OC`, the Potency is reported as “inactive”.
In the case of `CC[C@H]1CN2CCc3c([nH]c4cccc(OC)c34)[C@@H]2C[C@@H]1/C(=C\OC)C(=O)OC`, the Potency is reported as “inactive”.
In the case of `C=C(C)[C@H]1C(=O)c2c3c(cc4c5c(n1c24)[C@@]1(C)[C@@H](CC[C@H]2[C@](C)(/C=C/C=C(\C)C(=O)O)[C@@H](O)CC[C@@]21C)C5)C1=CC(C)(C)OC(C)(C)[C@H]1[C@@H]3O`, the Potency is reported as 19.2 µM (active).
For `O[C@H]1C=C[C@@]23CCN(Cc4cc5c(cc42)OCO5)[C@@H]3C1`, the Potency was “inactive”.
With `C/C=C1/CN2CC[C@@]34c5ccccc5N(C)[C@@H]3[C@@H]2C[C@@H]1[C@H]4C(=O)OC` the Potency was “inactive”.
For `CO[C@@]12c3c(C)cc(O)c4c(=O)occ(c34)C(=O)[C@@H]1[C@]13COC(=O)c4c(O)cc(C)c(c41)C(=O)[C@H]2[C@@H]3OC(C)=O`, the Potency was “inactive”.
For `CO[C@H]1[C@H](O[C@H]2CC[C@]3(C=O)[C@H]4CC[C@]5(C)[C@@H](C6=CC(=O)OC6)CC[C@]5(O)[C@@H]4CC[C@]3(O)C2)O[C@H](C)[C@H](O)[C@@H]1OC`, the Potency was “inactive”.
With `CCCCC1CC[C@H]2CCCC(CCC)N12` (some centres undefined) the Potency was “inactive”.
For `C[C@]12CCC3[C@@H](CC[C@@H]4C[C@@H](O)CC[C@]34CO)[C@@]1(O)CC[C@@H]2C1=CC(=O)OC1` (some centres undefined), the Potency was “inactive”.
With `CC(C)CC1C(=O)O[C@H](C(C)C)C(=O)N(C)C(CC(C)C)C(=O)O[C@@H](C(C)C)C(=O)N(C)C(CC(C)C)C(=O)O[C@H](C(C)C)C(=O)N(C)C(CC(C)C)C(=O)O[C@@H](C(C)C)C(=O)N1C` (some centres undefined) the Potency was “inactive”.
For `CCCC[C@@H](C)/C=C1/CN2CCC[C@H]2[C@@](C)(O)[C@@H]1O`, the Potency was “inactive”.
With `C[C@]12CC(O)C3[C@@H](CC[C@@H]4C[C@@H](O)CC[C@]34CO)[C@@]1(O)CC[C@@H]2C1=CC(=O)OC1` (some centres undefined) the Potency was “inactive”.
In the case of `C/C=C1/CN2CC[C@]34C(=C(C(=O)OC)[C@H]1C[C@H]23)Nc1ccccc14`, the Potency is reported as “inactive”.
In the case of `C[N+](C)(C)CCc1c[nH]c2ccccc12`, the Potency is reported as “inactive”.
For `C/C(=C\[C@H](C)C(=O)C[C@H](O)CC1CC(=O)NC(=O)C1)[C@@H]1OC(=O)/C=C/CC/C=C/C=C/[C@@H]1C`, the Potency was 24.1 µM (active).
In the case of `CO[C@@H](/C=C/CC/C=C/C(=O)O)[C@@H](O)[C@H](C)/C=C(\C)[C@H](O)[C@H](C)C(=O)CCCC1CC(=O)NC(=O)C1`, the Potency is reported as “inactive”.
With `c1ccc2nc3c(cc2c1)[nH]c1ccccc13` the Potency was “inactive”.
With `COC1=C(C2=C(OC)C(=O)c3cc4c(c(O)c3C2=O)C(=O)O[C@H](C)C4)C(=O)c2c(cc3c(c2O)C(=O)O[C@H](C)C3)C1=O` the Potency was 1.14 µM (active).
For `CCCC[C@@H]1CC[C@H]2CCCC(CCCO)N12` (some centres undefined), the Potency was “inactive”.
With `CC[C@]12C=CCN3CC[C@]4(C(=C(C(=O)OC)C1)Nc1ccccc14)[C@@H]32` the Potency was “inactive”.
In the case of `C1=C2CCCN[C@H]2C2CC1[C@H]1CCCCN1C2` (some centres undefined), the Potency is reported as “inactive”.
With `CCC(=O)N[C@@H](C[C@H](C)C(Cl)(Cl)Cl)C(=O)N1C(=O)C=C(OC)[C@@H]1C[C@H](C)C(Cl)Cl` the Potency was “inactive”.
In the case of `C/C=C/[C@@H]1[C@H]2C[C@@H](C)CC[C@@H]2C(C)=C[C@H]1C(=O)c1c(O)c(-c2ccc(O)cc2)c[nH]c1=O`, the Potency is reported as “inactive”.
In the case of `C/C=C(\C)C(=O)O[C@@H]1[C@@H](O)[C@@H]2O[C@H]3[C@H](O[C@@H](CCCCC)CCCCCCC(=O)CCC(=O)OC[C@@H](O2)[C@H]1OC(=O)/C=C/c1ccccc1)O[C@H](C)[C@H](OC(C)=O)[C@@H]3O`, the Potency is reported as “inactive”.
For `CC[C@@H]1CN2CCC3(Nc4cccc(OC)c4C3=O)[C@@H]2C[C@@H]1/C(=C\OC)C(=O)OC` (some centres undefined), the Potency was “inactive”.
In the case of `COC1C(O)C(C)OC(OC2C(Oc3cccc4c(O)c5c(=O)oc6ccc(C)c7c(=O)oc(c34)c5c67)OC(C)C(O)C2O)C1O` (centres undefined), the Potency is reported as 2.15 µM (active).
In the case of `C[C@]12CC(O)C3[C@@H](CCC4C[C@@H](O)CC[C@@]43CO)[C@@]1(O)CC[C@@H]2C1=CC(=O)OC1` (some centres undefined), the Potency is reported as “inactive”.
For `CC[C@H](C)[C@H]1NC(=O)[C@@H](NC(=O)C(C)[C@H](O)C(C)C)[C@@H](C)OC(=O)C2COC(=O)CNC(=O)/C=C\[C@]3(CO3)[C@@H](C)Oc3ccc(cc3)[C@H](NC1=O)C(=O)N(C)C(Cc1ccccc1)C(=O)NC(C(C)O)C(=O)N2` (some centres undefined) (X2-T[d(aIle)][X3][ξNMeF][ξT][ξS]; ester 1-C; linker 3-6 via G), the Potency was “inactive”.
For `CO[C@H]([C@@H](C)[C@H]1O[C@]1(C)C[C@H](C)/C=C/C=C(\C)[C@H]1O[C@@H](CC(=O)O)CC[C@@H]1C)[C@@H](C)O`, the Potency was “inactive”.
In the case of `C=CC(C)(C)[C@@]12C[C@H]3C(=O)N/C(=C\c4cnc[nH]4)C(=O)N3[C@@H]1Nc1ccccc12`, the Potency is reported as “inactive”.
In the case of `C=CC(C)(C)[C@@]12C[C@H]3C(=O)N/C(=C/c4cnc[nH]4)C(=O)N3[C@@H]1Nc1ccccc12`, the Potency is reported as “inactive”.
In the case of `CO[C@H]1C[C@H](O[C@H]2[C@@H](O)C[C@H](O[C@H]3CC[C@]4(C=O)[C@H]5CC[C@]6(C)C(C7=CC(=O)OC7)CC[C@]6(O)[C@@H]5CC[C@]4(O)C3)O[C@@H]2C)O[C@H](C)[C@H]1O[C@H]1C[C@@H](OC)[C@@H](O[C@@H]2O[C@H](CO)[C@@H](O)[C@H](O)[C@H]2O)[C@@H](C)O1` (some centres undefined), the Potency is reported as “inactive”.
With `C=C[C@]12C=CCN3CC[C@@]4(c5ccccc5NC(=O)[C@@H]4C1)[C@@H]32` the Potency was “inactive”.
